Our source for the Potency values is PubChem BioAssay (NCATS).

Results filed as inconclusive are left out. Active and inactive are the calls of the source. Unless noted, calls come from the whole dose curve.
Potency is the fitted concentration of half-maximal effect.

One experiment in a line: Cell Viability - Jurkat (AID 426;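 active = dose-dependent loss of cell ATP signal giving a full or clear fitted curve, ranked by lower potency value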;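 note: cells exposed to compound for 40 hours at 37 °C before ATP read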). As to conditions: qHTS. An outline of the steps: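 qHTS, 1536-well; Jurkat E6-1, 5000 cells/well, complete medium; cpd 40 hr, 37 °C; CellTiter-Glo 20 min RT; luminescence. AC50 by Hill fit.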
For `CC(C)NC(C)C`, the Potency is > 92 µM (inactive).
For `NCCc1ccc(O)cc1`, the Potency is > 92 µM (inactive).
Still for that read-out and setting: the same measure for `O=P1(N(CCCl)CCCl)NCCCO1` (stereo unspecified): > 92 µM (inactive); for `COP(=S)(OC)Oc1ccc(SC)c(C)c1`: > 92 µM (inactive).
On to `CCCC(C)(COC(N)=O)COC(N)=O`, for which the Potency is > 92 µM (inactive).
As for `Nc1ccccc1C(=O)O`, the Potency was > 92 µM (inactive).
On the same count and under the same terms, the value for `CN1C[C@H](C(=O)N[C@]2(C)O[C@@]3(O)[C@@H]4CCCN4C(=O)[C@H](Cc4ccccc4)N3C2=O)C=C2c3cccc4[nH]cc(c34)C[C@H]21` was 56.2 µM (active).

A short description of the next experiment: Cell Viability - HepG2 (AID 433).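 Note: cells exposed to compound for 40 hours; potency for ATP loss meaning cytotoxicity.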 As to conditions: qHTS. An outline of the steps: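 Cytotoxicity read as ATP loss (CellTiter-Glo luminescence) after 40 hr compound exposure of HepG2, 1500 cells/well, 37 °C. AC50 by Hill equation; 0% set by DMSO, 100% inhibition by 100 uM tamoxifen.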
On to `CCC(C)(C)c1ccc(O)cc1`, for which the Potency was > 92 µM (inactive).
Turning to `C[C@]12CCC(=O)C=C1CC[C@@H]1[C@@H]2CC[C@]2(C)C(=O)CC[C@@H]12`, the Potency is > 92 µM (inactive).
As for `Nc1ccccc1`, the Potency was > 92 µM (inactive).
The same measure, in the same setting: the value for `O=C(O)CCCc1ccc(N(CCCl)CCCl)cc1` was > 92 µM (inactive); that for `CCOC(=O)CC(SP(=S)(OC)OC)C(=O)OCC` (stereo unspecified) was > 92 µM (inactive).
Regarding `C[C@]1(O)CC[C@H]2[C@@H]3CCC4=CC(=O)CC[C@]4(C)[C@@]3(F)[C@@H](O)C[C@@]21C`, the Potency was > 92 µM (inactive).
For the molecule `COc1cc(OC)c(OC)cc1C=O`, the Potency was > 92 µM (inactive).
Still for that read-out and setting: the same measure for `CC(C)c1cccc(C(C)C)c1O`: > 92 µM (inactive); for `COC(=O)C(c1ccccc1)C1CCCCN1` (stereo unspecified): > 92 µM (inactive); for `Oc1ccc(Cl)cc1`: > 92 µM (inactive).
The same measure, in the same setting: the value for `CC(C)NC(C)C` was > 92 µM (inactive); that for `NCCc1ccc(O)cc1` was > 92 µM (inactive).
In the case of `O=P1(N(CCCl)CCCl)NCCCO1` (stereo unspecified), the Potency is > 92 µM (inactive).
Still for that read-out and setting: the value for `COP(=S)(OC)Oc1ccc(SC)c(C)c1` was > 92 µM (inactive); that for `CCCC(C)(COC(N)=O)COC(N)=O` was > 92 µM (inactive).
Take `Nc1ccccc1C(=O)O`: the Potency is > 92 µM (inactive).
Same read-out and setting: the value for `CN1C[C@H](C(=O)N[C@]2(C)O[C@@]3(O)[C@@H]4CCCN4C(=O)[C@H](Cc4ccccc4)N3C2=O)C=C2c3cccc4[nH]cc(c34)C[C@H]21` was > 92 µM (inactive); that for `C[C@]12CCC(=O)C=C1CC[C@@H]1[C@@H]2CC[C@@]2(C)[C@H]1CC[C@]2(C)O` was > 92 µM (inactive); that for `Clc1ccc(C(c2ccc(Cl)cc2)C(Cl)(Cl)Cl)cc1` was > 92 µM (inactive).
